These results are taken from PubChem BioAssay (EPA / NIEHS).

Some compounds were tested as several samples or in several runs, with calls that do not always agree. Active and inactive are the calls of the source. Rule for the calls: active = hit-call score of the fitted dose curve at least 0.9, where 1 is the maximum; inactive = score below 0.9.

Read-out in the assay: Intercellular Adhesion Molecule 1 (ICAM1), ICAM1 (gene 3383)
The assay is described as follows: BSK_KF3CT_ICAM1: BioMAP Diversity Plus: KF3CT Assay for Intercellular Adhesion Molecule 1 (ICAM1) Biomarker Activity (AID 2283067). The settings on record: primary human keratinocytes with fibroblasts; actives raise or lower the signal. As to the method: BSK_KF3CT is a cell-based, multiplexed-readout assay that uses keratinocytes and foreskin fibroblasts, a human skin primary cell co-culture, with measurements taken at 24 hours after chemical dosing in a 96-well plate.BSK_KF3CT_ICAM1 is an assay component measured in the BSK_KF3CT assay. It measures ICAM-1 antibody related to regulation of gene expression using ELISA technology.Data from the assay component BSK_KF3CT_ICAM1 was analyzed into 1 assay endpoint. This assay endpoint, BSK_KF3CT_ICAM1, was analyzed with bidirectional fitting relative to DMSO as the negative control and baseline of activity. Using a type of binding reporter, gain or loss-of-signal activity can be used to understand changes in the signaling as they relate to the gene ICAM1. Furthermore, this assay endpoint can be referred to as a primary readout, because this assay has produced multiple assay endpoints where this one serves a signaling function. To generalize the intended target to other relatable targets, this assay endpoint is annotated to the cell adhesion molecules intended target family, where the subfamily is Immunoglobulin CAM.
The levels of cell surface (or secreted, indicated by the prefix "s") biomarker endpoints were measured by ELISA. Overt cytotoxicity to cells in confluent adherent cultures (all systems other than the BT system) was assessed by measuring total protein levels using sulforhodamine B (SRB) staining in parallel cultures at the time of biomarker measurements, indicated as SRB endpoints. For proliferation assays for adherent cell types, individual cell types are cultured at sub-confluence and relative cell numbers quantified by SRB staining at time points optimized for each system (48 h: 3C and CASM3C systems; 72 h: BT and HDF3CGF systems; 96 h: SAg system). SRB was performed by staining cells with 0.1% SRB after fixation with 10% TCA and reading wells at 560 nm.Viability and proliferation of PBMC (T cells) was quantified by Alamar Blue reduction for the SAg and BT systems. For PBMC viability (referred to as PBMC Cytotoxicity within the assay endpoint names), cells were plated (75,000/well in a 96-well plate) and then chemical samples added for 1 h before addition of activators, SEB and TSST-1 (20 ng/mL final concentration each). Cells were incubated for 90 h. Then, Alamar Blue (20 uL/well) (Invitrogen, Cat DAL1100) was added for 6 h, and the plates were read with a fluorescence microplate reader at 546/580 nm (excitation/emission). For PBMC proliferation, cells were plated and activated as above but incubated for only 16 h prior to addition of Alamar Blue. Plates were read after 6 h.
Turning to `O=C(O)C(F)(F)C(F)(F)C(F)(F)C(F)(F)C(=O)O`, the outcome was inactive.
Broadly, the AC50 is the midpoint of the concentration-response curve, whichever way the signal moves. Take `C=CC(=O)OCC(C)OCC(C)OCC(C)OC(=O)C=C` (stereo not given): the AC50 is 18.1 µM (active).
`CCCC(C)C(=O)OCC` (stereo not given): the outcome was inactive.
Consider `CCCCCCCCCCCC(=O)N(C)CC(=O)O`, for which the outcome was inactive.
Consider `C=CC(=O)OCCCCCCOC(=O)C=C`, for which the AC50 was 20 µM (active).
In the case of `Nc1nc(N)nc(-c2ccccc2)n1`, the outcome was inactive.
The same measure, in the same setting: the same measure for `CCC1(C)C(=O)N(Cl)C(=O)N1Cl` (stereo not given): “inactive”; for `Cc1ccc([N+](=O)[O-])cc1N`: “inactive”; for `CC1=CC=C(C(C)C)CC1`: “inactive”.
The same measure, in the same setting: the same measure for `CC=C(C)C=CC=C(C)C`: “inactive”.
As for `c1ccc2sc(SSN3CCOCC3)nc2c1`, the AC50 is 10.7 µM (active).
`CC(Cl)COP(=O)(OCC(C)Cl)OCC(C)Cl` (stereo not given): the outcome was inactive.
Consider `CCCCCCCCCCCC(C)=O`, for which the outcome was inactive.
`C=CC(=O)OCCCCCCCC(C)C`: the outcome was inactive.
Same read-out and setting: the same measure for `CCCCCCOC(=O)CCCCC(=O)OCCCCCC`: “inactive”; for `C=CC(=O)NC(C)(C)C`: “inactive”.
`CC/C=C\CCOC(=O)c1ccccc1O`: the AC50 is 20 µM (active).
Consider `COC(OC)(C(=O)c1ccccc1)c1ccccc1`, for which the outcome was inactive.
Take `Fc1ccc(Br)cc1`: the outcome was inactive.
Take `CC(C)c1cccc(C(C)C)c1N`: the outcome was inactive.
The same measure, in the same setting: the same measure for `CCCCCCCCC(CO)CCCCCC` (stereo not given): “inactive”; for `Clc1cc(Cl)c(Cl)c(Cl)c1Cl`: “inactive”.
Turning to `O=C1CCCCCCCCCCC1`, the result was inactive.
With `CC(CCC(=O)O)(c1ccc(O)cc1)c1ccc(O)cc1`, the outcome was inactive.
Still for that read-out and setting: the same measure for `CCCCCC1=CCCC1=O`: “inactive”.
On the same count and under the same terms, the same measure for `C1CNCCN1`: “inactive”; for `Nc1ccc(C(=O)O)cc1`: “inactive”.
Still for that read-out and setting: the same measure for `C=CC(=O)NCOCCCC`: “inactive”; for `Cc1c(O)cccc1O`: “inactive”.
Take `CCOC(=O)/C=C\C(=O)OCC`: the result was inactive.
As for `C=C(C)C(=O)OCCCCCCCCCCCC`, the outcome was inactive.
Same read-out and setting: the same measure for `O=C(Cl)c1c(Cl)c(Cl)c(C(=O)Cl)c(Cl)c1Cl`: “inactive”.
Still for that read-out and setting: the same measure for `CC(C)CCCCCOC(=O)CS`: “inactive”; for `COc1ccc(C(=O)c2ccccc2)c(O)c1`: “inactive”; for `CCNc1nc(NC(C)(C)C)nc(OC)n1`: “inactive”.
Same read-out and setting: the same measure for `CC1(C)CC(O)CC(C)(C)N1[O]`: “inactive”; for `C=CCCCCCCCCC=O`: “inactive”.
`CCc1cccc(C)c1N(C(=O)CS(=O)(=O)O)C(C)COC` (stereo not given): the result was inactive.
For `C[N+](C)(C)CCCNS(=O)(=O)C(F)(F)C(F)(F)C(F)(F)C(F)(F)C(F)(F)C(F)(F)C(F)(F)C(F)(F)F`, the AC50 is 47.6 µM (active) and the result was inactive.
